# Molecular target: T1, ETS1 (UniProt P14921)
# T1 sequence: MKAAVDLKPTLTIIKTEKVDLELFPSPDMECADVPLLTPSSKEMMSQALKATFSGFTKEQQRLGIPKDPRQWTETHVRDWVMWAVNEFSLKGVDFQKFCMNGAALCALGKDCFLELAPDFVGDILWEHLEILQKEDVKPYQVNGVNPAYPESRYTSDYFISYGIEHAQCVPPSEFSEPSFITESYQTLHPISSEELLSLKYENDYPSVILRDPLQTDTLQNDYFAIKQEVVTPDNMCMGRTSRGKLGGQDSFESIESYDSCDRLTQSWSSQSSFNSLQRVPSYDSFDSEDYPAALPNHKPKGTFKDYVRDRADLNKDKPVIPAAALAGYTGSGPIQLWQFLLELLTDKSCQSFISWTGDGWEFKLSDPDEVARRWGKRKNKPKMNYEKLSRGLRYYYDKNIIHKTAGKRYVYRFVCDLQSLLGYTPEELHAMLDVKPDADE
# Experiment: TF binding intensity (PBM fluorescence), negative control probe (arbitrary fluorescence units); higher = stronger binding
# Procedure: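 gcPBM negative-control 36-bp genomic probes lacking TF binding sites. Each was incubated with recombinant human ETS1 or RUNX1 alone and detected by antibody fluorescence. Values are medians over replicate spots (4 spots for the ETS1-RUNX1 arrays, 3 for the ETS1-ETS1 array). The probes sit in constant array flanks that are not printed.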
row,Sequence,TF binding intensity
1,GAAGCCAGTGAGCCAGGAGTGCTGATTGGTTAGGGA (protein concentration 10 nM),107
2,GTTTGGCTTTCAGAGTGTGGTTTGGATTCCTAACAG (protein concentration 1 nM),450
3,ACATGTCAAAGAGCTTCTTTAAGCAGTAGGTGGTTT (protein concentration 10 nM),143
4,GTTTTGCAACTCTTATTCCAAGTGGACACCCAGAAA (protein concentration 10 nM),140
5,AAACAAAGTAAGCTTTTAAGGACTCTGGTCAGAAAC (protein concentration 10 nM),101
6,TAAGTATTAAGAGTTGCAACACTCTAATCAAGGATA (protein concentration 10 nM),102
7,GGGGAAAATGAGCACAGGTGTGAAGCAGATCACAGG (protein concentration 10 nM),170
8,ATATTCTCTTACATAACCACAGTACATTTATCAGCC (protein concentration 1 nM),573
9,GGCAAGCTTATATAGTTTGCTTCATAAAACTCTATT (protein concentration 10 nM),119
10,CCCTAAGCGCCTGCGCACATTTGCGCATCGCTCTGC (protein concentration 10 nM),109
11,TTATAATACATGTGCAGTATATTTTCTTGAAACTTC (protein concentration 10 nM),110
12,CCACGCTTTGCCAGCACTTTCCCCTGCCTCGTCTGT (protein concentration 10 nM),119
13,TCCTCTGGTCTCTAAACCACAGCCTCCACCAGCAAC (protein concentration 1 nM),442
14,GGCTGAGGTGTCTGTGTTGGCAGCAGGAGCCTCTCT (protein concentration 10 nM),128
15,AGCAGATCATTTGAGCCTGGGAGGCGCACATGGCAG (protein concentration 10 nM),116
16,CTGCTGGGTGGAGTGTGGACAAGCGGCCTTTGCATC (protein concentration 10 nM),150
17,CCAGCAGCAGTTGTGAATTGGGTAATTTAATGAAAA (protein concentration 10 nM),116
18,TATAAGGGGCTTTTCCCCTTTGGCTCAGCACTTCTC (protein concentration 10 nM),116
19,TGATCTTTGCTTTGCTTTTTGAAAGATCTGGCAAGG (protein concentration 10 nM),104
20,GAAATGGAGCAGAAAACCTGGAACCCAGCTGGGAAG (protein concentration 10 nM),117

row,Sequence,TF binding intensity
1,TTCTAAAGAAATCACAGTCAAATCTACCATTTGCGT (protein concentration 10 nM),99.5
2,ATGGATAAGAATGTCTGTGGGTAGCTGTCTCCTCTT (protein concentration 1 nM),444
3,GCCTTGCCTTGGTCATGTTTGACTCTGCCTTCAACT (protein concentration 10 nM),146
4,GATGCTTTTGTCCCACTAGGGCTCGTGCCTTAGTGA (protein concentration 10 nM),112
5,TTGGGACCAATTTGACCCACAAACCCTGAAAAAGAG (protein concentration 1 nM),497
6,AACAGCCCCCTGAACTGCAGGGTGTGACTGTTAGCC (protein concentration 10 nM),140
7,TTTAAAAAATCTACTCTGTCCCTTAAAAGGCCGTTT (protein concentration 10 nM),107
8,TCCTCACGAATCTCTCTACTTCTGTTCTTGCCCATC (protein concentration 10 nM),135
9,GCCCTGAGACTTGCCTTGCAATGCCATGTTTGTGTA (protein concentration 10 nM),125
10,CTCCCTCTCTCCCTCCCTCCCTCCCTCCCTCCCTTC (protein concentration 10 nM),230
11,GTTCATCATCTCTCGTCAAGATGATTAACGACATGG (protein concentration 10 nM),141
12,CTCAGTGCCTGCCTCAGATGTTTAAGTCTGAACATT (protein concentration 10 nM),110
13,TAATCCCAGCACTTTGGGAATCCAAGGCAGTCAAAT (protein concentration 10 nM),94.8
14,AATCCAATGGGGTTTCTGTGTAATTAATAACATCTA (protein concentration 10 nM),120
15,GTTGTTATGCAAGGTTGTGGTTTTTGCAGTCTTTTG (protein concentration 1 nM),498
16,AGGCCTGTAGCATTTAGCTGGCCTCTGAGGAATAAC (protein concentration 10 nM),101
17,GTTGGGCCCCCTGGGCCTTGTTCTCGGGATCCAGGG (protein concentration 10 nM),111
18,AAATTCTGTAACCAGTGCTCTTGAGCTGCTTGCTGG (protein concentration 10 nM),102
19,CAGGTGGATGACTCAGCTGGAGAACAAAGTGGCTTC (protein concentration 10 nM),122
20,GCTATTTTCTCTGCTTGAACATACCGTGTACACACA (protein concentration 10 nM),178
